In PubChem BioAssay (EPA / NIEHS):
Active and inactive are the calls of the source. The calls were made as follows: active = hit-call score of the fitted dose curve at least 0.9, where 1 is the maximum; inactive = score below 0.9.

assay: ATG_Sox_CIS: Attagene CIS-FACTORIAL HepG2 Assay for human SRY-box transcription factor (SOX) (AID 2282960); conditions: HepG2 Attagene cis-factorial SOX reporter, mRNA; actives raise or lower the signal
Experimental: ATG_CIS is a cell-based, multiplexed-readout assay that uses HepG2, a human liver cell line, with measurements taken at 24 hours after chemical dosing in a 24-well plate.ATG_Sox_CIS is one of 52 assay component(s) measured or calculated from the ATG_CIS assay. It is designed to make measurements of mRNA induction, a form of inducible reporter, as detected with fluorescence intensity signals by Reverse transcription polymerase chain reaction (RT-PCR) and Capillary electrophoresis technology.Data from the assay component ATG_Sox_CIS was analyzed into 1 assay endpoint. This assay endpoint, ATG_Sox_CIS, was analyzed with bidirectional fitting relative to DMSO as the negative control and baseline of activity. Using a type of inducible reporter, measures of mRNA for gain or loss-of-signal activity can be used to understand the reporter gene at the transcription factor-level as they relate to the gene SOX1. Furthermore, this assay endpoint can be referred to as a primary readout, because this assay has produced multiple assay endpoints where this one serves a reporter gene function. To generalize the intended target to other relatable targets, this assay endpoint is annotated to the dna binding intended target family, where the subfamily is HMG box protein.
Human liver HepG2 cells are transiently transfected with multiple reporter transcription units (MRTUs) in 6-well plates using FuGene 6 reagent (Roche; 3 ml FuGene/1 mg DNA). The MRTU constructs are regulated by a cis-regulating element (promoter). […] A major difference between the CIS and TRANS system is that in CIS activities of endogenous TFs are measured, whereas the TRANS assay evaluates changes in activities of exogenous, chimeric NR-Gal4 proteins. […] At the end of 24 hour incubation, total RNA was isolated using TriZol reagent (Invitrogen). The isolated RNA is then reverse-transcribed using oligo(dT) primer and Mo-MLV reverse transcriptase (Invitrogen) with DNAse I (Ambion) treatment for 30 min. The one-tenth of the produced cDNA was amplified by PCR using Taq DNA polymerase (Invitrogen) and two reporter sequence-specific primers. The PCR products were fluorescently labeled by primer extension with 6-arboxyfluorescein (6-FAM) 5'-labeled reporter sequence-specific primer (2 min at 95 C, 20 s at 68 C and 10 min at 72 C) and these products were digested with 5U of HpaI (New England Biolabs) for 2h at 37 C. The fragments were purified using Qiaquick PCR columns (Qiagen), analyzed on an ABI 3130xL genetic analyzer (Applied Biosystems) with peak positions identified by using a set of X-rhodamine (ROX)-labeled MapMarker1000 molecular weight standards (BioVentures). The raw capillary electrophoresis data was processed using Attagraph software (Attagene).

outcome, inactive:
CCCCCCCCCCCCSC, O=C(O)c1cccc([N+](=O)[O-])c1, CC(C)(Oc1ccc(CCNC(=O)c2ccc(Cl)cc2)cc1)C(=O)O, CC(C)(C)c1n[nH]c(=S)n(N)c1=O, CC(C)C(C)(C)C(C)(C)C(C)(C)S, CCCCCC=CCC(=O)OC, NC(=O)Nc1ccc(Cl)cc1, CCCCCCOC(=O)CCCCC, N#Cc1ccc(CC(=NNC(=O)Nc2ccc(OC(F)(F)F)cc2)c2cccc(C(F)(F)F)c2)cc1, CC(C)C[C@H]1C(=O)N2CCC[C@H]2[C@]2(O)O[C@](NC(=O)[C@@H]3C=C4c5cccc6[nH]c(Br)c(c56)C[C@H]4N(C)C3)(C(C)C)C(=O)N12, O=S(=O)(O)c1ccc(O)c2ncccc12, O=[N+]([O-])c1ccc(C=Cc2ccc([N+](=O)[O-])cc2S(=O)(=O)O)c(S(=O)(=O)O)c1, Sc1nc(S)nc(S)n1, Nc1cc(Cl)c(O)c(Cl)c1, O=C(OCc1ccccc1)C(=O)OCc1ccccc1, CCC(=O)OCc1ccccc1, CC1CCC(C(C)(C)O)CC1 (stereo not given), c1ccc2c(c1)c1cccc3ccc4cccc2c4c31, Cc1ccc2sc3cccc(C)c3c2c1, O=C(O)CCCCCCCCCCC(=O)O, CCN(CC)c1ccc2c(-c3ccccc3C(=O)O)c3ccc(=[N+](CC)CC)cc-3oc2c1, CC(=O)OCC=Cc1ccccc1, Nc1cccc(S(=O)(=O)c2cccc(N)c2)c1, O=C(O)c1cn(-c2ccc(F)cc2)c2cc(N3CCNCC3)c(F)cc2c1=O, CCCc1c(OCCCOc2ccc(OCC(=O)O)cc2)ccc(C(C)=O)c1O, CC1(C)[C@@H]2CC[C@@]1(C)[C@H](O)C2, Nc1cc([N+](=O)[O-])ccc1Cl, CC(CC(C)(C)C)CC(C)(C)CC(C)(C)C (stereo not given), Cc1c(N(C)C)c(=O)n(-c2ccccc2)n1C, O=C(O)CN(CCN(CC(=O)O)CC(=O)O)CCN(CC(=O)O)CC(=O)O, CCCCCCCCCCCCOCCO, CC(CCO)CCCC(C)(C)O (stereo not given), C=CC(=O)OCCn1c(=O)n(CCOC(=O)C=C)c(=O)n(CCOC(=O)C=C)c1=O, CC[C@]12CCCN3CCc4c(n(c5ccccc45)[C@@](O)(C(=O)OC)C1)[C@@H]32, CSc1nc(NC2CC2)nc(NC(C)(C)C)n1, CCCc1ccccc1O, C=C(C)C(=O)O

AC50, active:
C=CC(C)(O)CCC=C(C)CCC=C(C)C (stereo not given) 148 µM, O=C(Nc1ccccc1)c1cc([N+](=O)[O-])ccc1Cl 40.5 µM, N#Cc1nc(Cl)c(Cl)c(Cl)c1Cl 5.26 µM
